According to PubChem BioAssay (NCATS):
Results filed as inconclusive are left out. Calls of active or inactive are those of the source. The call rests on the fitted dose curve; in most records, active means well fitted cell-killing curve with a large enough effect; inconclusive means small, poorly fitted or top-dose-only effect, or effect the other way; inactive means no such curve, though single readings can be large or run the other way.

Test: Quantitative High-Throughput drug screen in 47 multiple myeloma cell lines against the NCATS MIPE library collection: KMS20_JCRB cell viability assay (AID 1918973); further: nearly all actives have a fitted effect of over 45% in size
Details: CellTiter-Glo ATP, 48 h; series mostly up to 45.8 µM; viability (% of DMSO): at the top concentration
From the text: PI: Beverly A. Mock Ph.D.
Laboratory of Cancer Biology and Genetics,
Center for Cancer Research, National Cancer Institute,
National Institute of Health, Bethesda, Maryland
Drug resistance and disease progression are common in multiple myeloma (MM) patients, underscoring the need for new therapeutic combinations. […] We hypothesized that effective combinations would reduce MYC expression and enhance p16 activity. […] These preclinical data identify potentially useful drug combinations for evaluation in drug-resistant MM and reveal potential mechanisms of combined drug sensitivity.
Described herein is the primary MIPE qHTS used to cherrypick compounds. Validated compounds were then further tested for potential synergistic activiy.
[1] Peat TJ, Gaikwad SM, Dubois W, Gyabaah-Kessie N, Zhang S, Gorjifard S, Phyo Z, Andres M, Hughitt VK, Simpson RM, Miller MA, Girvin AT, Taylor A, Williams D, D'Antonio N, Zhang Y, Rajagopalan A, Flietner E, Wilson K, Zhang X, Shinn P, Klumpp-Thomas C, McKnight C, Itkin Z, Chen L, Kazandijian D, Zhang J, Michalowski AM, Simmons JK, Keats J, Thomas CJ, Mock BA. Drug combinations identified by high-throughput screening promote cell cycle transition and upregulate Smad pathways in myeloma. Cancer Lett. 2023 Aug 1;568:216284. doi: 10.1016/j.canlet.2023.216284. Epub 2023 Jun 24. PMID: 37356470; PMCID: PMC10408729.
SEQUENCE No. (e.g., 1, 2, 3, etc.); […] (e.g., Cells, Incubation, Reagent, etc.); VALUE and DESCRIPTION.
1; Cells; 5 uL; white, solid bottom 1536-well Greiner assay plate.
2; Compounds; 23 nL; Kalypsis pin tool (Wako USA) equipped with a 1536-well pin head to transfer to the assay plates.
3; Incubation; 48 hours; 37C incubation.
4; Reagent;5uL; CellTiter Glo (Promega).
5; Detector; 425V; Luminescence; Viewlux PerkinElmer.
NOTES (numbers refer to Sequence numbers above)
1. The cell-based screening methods employed in this study were like those previously published. Briefly, the corresponding myeloma cell lines were screened in 1,536-well plates with 500 cells, 5-uL per well for inhibition of cell viability (assessed by measuring ATP levels with CellTiterGlo).
2. NCATS MIPE 4.0 library of approved and investigational drugs were added using the Kalypsis pin tool. Wells treated with DMSO only for 100% viability and media only wells for 0% viability were used as controls.
3. The assay plates were covered and incubated for 48 hours in a 37C, 5% CO2 incubator with controlled humidity.
4. After 48 hours, CellTilter-GloTM luminescent substrate mix (Promega) reagent was added to the assay plate and plates we incubated for 5 min at room temperature.
5. Signal was measured as median relative luminescence units on a ViewLux (PerkinElmer) multiplate reader.
[1] Heske CM, Davis MI, Baumgart JT, Wilson K, Gormally MV, Chen L, Zhang X, Ceribelli M, Duveau DY, Guha R, Ferrer M, Arnaldez FI, Ji J, Tran HL, Zhang Y, Mendoza A, Helman LJ, Thomas CJ. Matrix Screen Identifies Synergistic Combination of PARP Inhibitors and Nicotinamide Phosphoribosyltransferase (NAMPT) Inhibitors in Ewing Sarcoma. Clin Cancer Res. 2017 Dec 1;23(23):7301-7311. doi: 10.1158/1078-0432.CCR-17-1121. Epub 2017 Sep 12. PMID: 28899971; PMCID: PMC6636827.
Potency means the concentration at half of the fitted maximal effect.

| SMILES | Potency | viability (% of DMSO) |
| --- | --- | --- |
| CS(=O)(=O)c1cccc(CNc2nc(Nc3ccc4c(c3)CCC(=O)N4)ncc2C(F)(F)F)c1 | 14.8 µM (active) | – |
| CCCCNc1cc(C(=O)O)cc(S(N)(=O)=O)c1Oc1ccccc1 | – | 128% (inactive) |
| CC(C)(C)NCC(O)c1ccc(O)c(CO)c1 (stereo not given) | – | 163% (inactive) |
| OCCC#Cc1nc(-c2ccc(F)cc2)c(-c2ccncc2)n1CCCc1ccccc1 | 16.6 µM (active) | – |
| Cn1cc(-c2ccc3nnc(C(F)(F)c4ccc5ncccc5c4)n3n2)cn1 | – | 94% (inactive) |
| Cn1cnc2c(F)c(Nc3ccc(Br)cc3Cl)c(C(=O)NOCCO)cc21 | 0.0935 µM (active) | – |
| NS(=O)(=O)c1cc2c(cc1Cl)NC=NS2(=O)=O | – | 115% (inactive) |
| CCCc1nn(C)c2c(=O)[nH]c(-c3cc(S(=O)(=O)N4CCN(C)CC4)ccc3OCC)nc12 | 18.7 µM (active) | – |
| COc1ccc(-c2oc3cc(OC)ccc3c2C(=O)c2ccc(C#N)cc2)cc1 | – | 85.4% (inactive) |
| N#Cc1ccc(C(c2ccc(C#N)cc2)n2cncn2)cc1 | – | 85.6% (inactive) |
| c1ccc(-c2nn3c(c2-c2ccnc4cc(OCCN5CCOCC5)ccc24)CCC3)nc1 | – | 118% (inactive) |
| NC(=O)c1ccc(-c2nc(-c3ccc4c(c3)OCO4)c(-c3ccccn3)[nH]2)cc1 | – | 81.3% (inactive) |
| Cn1c(=O)c(F)c(Nc2ccc(I)cc2F)c2c(=O)n(C[C@@H](O)CO)cnc21 | 0.0118 µM (active) | – |
| CCOc1cc(C(=O)Nc2ccc(Cl)c(-c3nc4ccccc4[nH]3)c2)cc(OCC)c1OCC | 1.48 µM (active) | – |
| CN1CCN(CCCN2c3ccccc3Sc3ccc(C(F)(F)F)cc32)CC1 | 16.6 µM (active) | – |
| Cc1ccc(NC(=O)c2cccc(C(C)(C)C#N)c2)cc1Nc1ccc2ncn(C)c(=O)c2c1 | 2.96 µM (active) | – |
| Nc1nc2ccc(OC(F)(F)F)cc2s1 | – | 108% (inactive) |
| CCC(=O)N[C@H]1CC[C@H](C(=O)N(C)c2ccc(-c3nc4ccccc4o3)cc2)C1 | 7.43 µM (active) | – |
| CC(C)OC(=O)C1=CN(C(=O)c2ccc(F)c(F)c2)CC(C)(C)c2c1[nH]c1ccccc21 | – | 97.6% (inactive) |
| CCOC(=O)C1=C[C@]2(CC)CCCN3CCc4c(n1c1ccccc41)[C@@H]32 | 5.9 µM (active) | – |

| SMILES | Potency | viability (% of DMSO) |
| --- | --- | --- |
| Cc1c(CN2CCN(C(=O)C(C)C)CC2)sc2c(N3CCOCC3)nc(-c3cnc(N)nc3)nc12 | 0.418 µM (active) | – |
| O=c1[nH]c(-c2ccc(C(F)(F)F)cc2)nc2c1CSCC2 | – | 127% (inactive) |
| CCn1cc(C(=O)O)c(=O)c2cc(F)c(N3CCNC(C)C3)c(F)c21 (stereo not given) | – | 114% (inactive) |
| O=C(NOC[C@H](O)CO)c1ccc(F)c(F)c1Nc1ccc(I)cc1F | 0.0662 µM (active) | – |
| O=C(C=Cc1ccc(/C=C/C(=O)Nc2ccc(C3=NCCN3)cc2)cc1)Nc1ccc(C2=NCCN2)cc1 | – | 108% (inactive) |
| COc1ccc2nc(S(=O)Cc3ncc(C)c(OC)c3C)[nH]c2c1 (stereo not given) | – | 112% (inactive) |
| CCN(c1ccccc1)c1cc(NC)[n+](C)c(C)n1 | – | 146% (inactive) |
| Clc1cccc(Cl)c1NC1=NCCN1 | – | 105% (inactive) |
| Oc1cccc(-c2nc(N3CCOCC3)c3oc4ncccc4c3n2)c1 | 0.152 µM (active) | – |
| COc1ccccc1-c1cccc(-c2c(O)c3cc(C#N)c(Cl)cc3[nH]c2=O)c1 | – | 110% [at 92.2 µM] (inactive) |
| Oc1ccc(C2CNCCc3c2cc(O)c(O)c3Cl)cc1 (stereo not given) | – | 73.7% (inactive) |
| Nc1nc2c(ncn2COCCO)c(=O)[nH]1 | – | 94.1% (inactive) |
| C1COC(NC(C2CC2)C2CC2)=N1 | – | 107% (inactive) |
| CO[C@@H]1[C@H](N(C)C(=O)c2ccccc2)C[C@H]2O[C@]1(C)n1c3ccccc3c3c4c(c5c6ccccc6n2c5c31)C(=O)NC4 | 1.05 µM (active) | – |
| CC(C)(C)OC(=O)CN(Cc1ccc(Cl)cc1)Cc1ccc([N+](=O)[O-])s1 | – | 72% (inactive) |
| N[C@@H]1CONC1=O | – | 121% (inactive) |
| Cc1c(CCOc2ccc(C(=O)O)cc2)c2cc(Cl)ccc2n1C(c1ccccc1)c1ccccc1 | – | 85.7% (inactive) |
| COc1ccc(-c2ccc3c(N4CCOC[C@H]4C)nc(N4CCOC[C@H]4C)nc3n2)cc1CO | 0.0093 µM (active) | – |
| COc1ccc(CC2=NN3C([C@@H](CCc4ccccc4)[C@@H](C)O)=NC(C)C3C(=O)N2)cc1OC (stereo not given in full) | – | 137% (inactive) |
| Cc1cc2c(C(C)C)c(O)c(O)c(C=O)c2c(O)c1-c1c(C)cc2c(C(C)C)c(O)c(O)c(C=O)c2c1O | 11.8 µM (active) | – |
